Measured values as given in PubChem BioAssay AID1159580 (chemical genetic matrix, 2015).
Out of some 5,500 compounds screened, about 2,000 (36%) were called active. Inconclusive results (about 18%) are left out. Cut-off read from the data, not from the text of the source: active = normalized growth mostly below about 0.91 (no sharp cut-off); inconclusive = no clear call, values can overlap the other calls; inactive = mostly above about 0.92. The list shows a part of the results.

Assay: chemical genetic growth profiling, strain panel (AID 1159580);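 note: tested at 20 µM; growth read once vehicle control cultures reached saturation at 30 °C; 1 = growth at the plate median or of vehicle wells; lower values mean less growth of the strain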
Settings: growth OD
[1] = S. cerevisiae deletion strains, locus YAL013W, strain DEP1, stronger effect = lower value
[2] = S. cerevisiae deletion strains, locus YBR021W, strain FUR4, stronger effect = lower value
[3] = S. cerevisiae deletion strains, locus YBR229C, strain ROT2, stronger effect = lower value
[4] = S. cerevisiae deletion strains, locus YCL029C, strain bik1, stronger effect = lower value
[5] = S. cerevisiae deletion strains, locus YDL035C, strain GPR1, stronger effect = lower value
[6] = S. cerevisiae deletion strains, locus YDL074C, strain BRE1, stronger effect = lower value
[7] = S. cerevisiae deletion strains, locus YDL101C, strain DUN1, stronger effect = lower value
[8] = S. cerevisiae deletion strains, locus YDL185W, strain tfp1, stronger effect = lower value
[9] = S. cerevisiae deletion strains, locus YDL192W, strain arf1, stronger effect = lower value
[10] = S. cerevisiae deletion strains, locus YDR101C, strain arx1, stronger effect = lower value
[11] = S. cerevisiae deletion strains, locus YDR162C, strain NBP2, stronger effect = lower value
[12] = S. cerevisiae deletion strains, locus YDR318W, strain mcm21, stronger effect = lower value
[13] = S. cerevisiae deletion strains, locus YDR388W, stronger effect = lower value
[14] = S. cerevisiae deletion strains, locus YDR502C, strain sam2, stronger effect = lower value
[15] = S. cerevisiae deletion strains, locus YEL061C, strain CIN8, stronger effect = lower value
[16] = S. cerevisiae deletion strains, locus YER110C, stronger effect = lower value
[17] = S. cerevisiae deletion strains, locus YER155C, strain BEM2, stronger effect = lower value
[18] = S. cerevisiae deletion strains, locus YER167W, strain BCK2, stronger effect = lower value
[19] = S. cerevisiae deletion strains, locus YGL078C, strain dbp3, stronger effect = lower value
[20] = S. cerevisiae deletion strains, locus YGL086W, strain mad1, stronger effect = lower value
[21] = S. cerevisiae deletion strains, locus YGL248W, strain PDE1, stronger effect = lower value
[22] = S. cerevisiae deletion strains, locus YGR135W, strain pre9, stronger effect = lower value
[23] = S. cerevisiae deletion strains, locus YGR252W, strain gcn5, stronger effect = lower value
[24] = S. cerevisiae deletion strains, locus YHR030C, strain SLT2, stronger effect = lower value
[25] = S. cerevisiae deletion strains, locus YHR079C, strain IRE1 (second series), stronger effect = lower value
[26] = S. cerevisiae deletion strains, locus YHR094C, strain hxt1, stronger effect = lower value
[27] = S. cerevisiae deletion strains, locus YHR129C, strain ARP1, stronger effect = lower value
[28] = S. cerevisiae deletion strains, locus YHR200W, strain rpn10, stronger effect = lower value
[29] = S. cerevisiae deletion strains, locus YIL066C, strain RNR3, stronger effect = lower value
[30] = S. cerevisiae deletion strains, locus YIL073C, strain SPO22, stronger effect = lower value
[31] = S. cerevisiae deletion strains, locus YIL125W, strain kgd1, stronger effect = lower value
[32] = S. cerevisiae deletion strains, locus YIR030C, strain dcg1, stronger effect = lower value
[33] = S. cerevisiae deletion strains, locus YJL095W, strain BCK1, stronger effect = lower value
[34] = S. cerevisiae deletion strains, locus YJL134W, strain LCB3, stronger effect = lower value
[35] = S. cerevisiae deletion strains, locus YJL168C, strain set2, stronger effect = lower value
[36] = S. cerevisiae deletion strains, locus YJL187C, strain SWE1 (second series), stronger effect = lower value
[37] = S. cerevisiae deletion strains, locus YJR043C, strain POL32, stronger effect = lower value
[38] = S. cerevisiae deletion strains, locus YKL068W, stronger effect = lower value
[39] = S. cerevisiae deletion strains, locus YKR001C, strain vps1, stronger effect = lower value
[40] = S. cerevisiae deletion strains, locus YLR039C, strain RIC1, stronger effect = lower value
[41] = S. cerevisiae deletion strains, locus YLR058C, strain SHM2, stronger effect = lower value
[42] = S. cerevisiae deletion strains, locus YLR102C, strain apc9, stronger effect = lower value
[43] = S. cerevisiae deletion strains, locus YLR262C, strain YPT6, stronger effect = lower value
[44] = S. cerevisiae deletion strains, locus YLR268W, strain sec22, stronger effect = lower value
[45] = S. cerevisiae deletion strains, locus YLR330W, strain CHS5, stronger effect = lower value
[46] = S. cerevisiae deletion strains, locus YLR342W, strain FKS1 (second series), stronger effect = lower value
[47] = S. cerevisiae deletion strains, locus YLR371W, strain rom2, stronger effect = lower value
[48] = S. cerevisiae deletion strains, locus YLR418C, strain cdc73, stronger effect = lower value
[49] = S. cerevisiae deletion strains, locus YML016C, strain PPZ1, stronger effect = lower value
[50] = S. cerevisiae deletion strains, locus YML032C, strain rad52, stronger effect = lower value
[51] = S. cerevisiae deletion strains, locus YML124C, strain tub3, stronger effect = lower value
[52] = S. cerevisiae deletion strains, locus YMR078C, strain ctf18, stronger effect = lower value
[53] = S. cerevisiae deletion strains, locus YMR223W, strain ubp8, stronger effect = lower value
[54] = S. cerevisiae deletion strains, locus YMR307W, strain GAS1, stronger effect = lower value
[55] = S. cerevisiae deletion strains, locus YNL067W, strain RPL9B, stronger effect = lower value
[56] = S. cerevisiae deletion strains, locus YNL128W, strain TEP1, stronger effect = lower value
[57] = S. cerevisiae deletion strains, locus YNL153C, strain GIM3, stronger effect = lower value
[58] = S. cerevisiae deletion strains, locus YNL233W, strain BNI4, stronger effect = lower value
[59] = S. cerevisiae deletion strains, locus YNL250W, strain rad50, stronger effect = lower value
[60] = S. cerevisiae deletion strains, locus YNL271C, strain bni1, stronger effect = lower value
[61] = S. cerevisiae deletion strains, locus YNL298W, strain CLA4, stronger effect = lower value
[62] = S. cerevisiae deletion strains, locus YNL307C, strain MCK1, stronger effect = lower value
[63] = S. cerevisiae deletion strains, locus YNL322C, strain KRE1, stronger effect = lower value
[64] = S. cerevisiae deletion strains, locus YNR052C, strain pop2, stronger effect = lower value
[65] = S. cerevisiae deletion strains, locus YOL012C, strain htz1
[66] = S. cerevisiae deletion strains, locus YOL147C, strain pex11, stronger effect = lower value
[67] = S. cerevisiae deletion strains, locus YOR061W, strain CKA2, stronger effect = lower value
[68] = S. cerevisiae deletion strains, locus YOR069W, strain VPS5, stronger effect = lower value
[69] = S. cerevisiae deletion strains, locus YOR136W, strain idh2, stronger effect = lower value
[70] = S. cerevisiae deletion strains, locus YOR144C, strain elg1, stronger effect = lower value
[71] = S. cerevisiae deletion strains, locus YOR184W, strain ser1, stronger effect = lower value
[72] = S. cerevisiae deletion strains, locus YOR316C, strain cot1, stronger effect = lower value
[73] = S. cerevisiae deletion strains, locus YPR119W, strain clb2, stronger effect = lower value
[74] = S. cerevisiae deletion strains, locus YPR141C, strain kar3, stronger effect = lower value
[75] = S. cerevisiae deletion strains, locus YPR163C, strain tif3, stronger effect = lower value
[76] = S. cerevisiae deletion strains, locus YPR167C, strain met16, stronger effect = lower value
[77] = S. cerevisiae deletion strains, strain wtn01, stronger effect = lower value
[78] = S. cerevisiae strains, strain wild type, stronger effect = lower value

Measured: normalized growth

NCC(CC(=O)O)c1ccc(Cl)s1 (centres undefined)
inactive: [1] 0.991 | [2] 0.96 | [3] 0.99 | [4] 0.985 | [5] 0.994 | [6] 1.02 | [7] 0.992 | S. cerevisiae deletion strains, locus YDL134C, strain PPH21, stronger effect = lower value 0.982 | [8] 0.978 | [9] 0.987 | [10] 0.998 | S. cerevisiae deletion strains, locus YDR150W, strain NUM1, stronger effect = lower value 1 | [11] 1.03 | [12] 0.968 | [13] 0.99 | [14] 0.996 | [15] 0.994 | [16] 0.979 | [17] 1 | [18] 0.973 | [19] 0.995 | [20] 0.958 | [21] 0.987 | S. cerevisiae deletion strains, locus YGR078C, strain PAC10, stronger effect = lower value 0.994 | [22] 0.974 | S. cerevisiae deletion strains, locus YGR229C, strain SMI1, stronger effect = lower value 0.958 | [23] 0.926 | [24] 0.989 | [25] 0.992 | [26] 0.991 | [27] 0.99 | [28] 0.978 | [29] 0.979 | [30] 0.959 | [31] 1.01 | [32] 0.993 | [33] 0.991 | [34] 0.989 | [35] 0.996 | [36] 0.999 | [37] 0.964 | S. cerevisiae deletion strains, locus YJR075W, strain HOC1, stronger effect = lower value 1.06 | S. cerevisiae deletion strains, locus YKL009W, strain mrt4, stronger effect = lower value 1 | [38] 0.989 | S. cerevisiae deletion strains, locus YKL085W, strain MDH1 (second series), stronger effect = lower value 1.02 | S. cerevisiae deletion strains, locus YKL085W, strain MDH1, stronger effect = lower value 1.02 | S. cerevisiae deletion strains, locus YKL190W, strain CNB1, stronger effect = lower value 0.997 | [39] 0.947 | [40] 1.01 | [41] 0.985 | [42] 0.998 | [43] 1.03 | [44] 0.988 | [45] 0.993 | [46] 0.978 | [47] 0.986 | [48] 0.914 | [49] 0.984 | [50] 0.963 | [51] 0.979 | [52] 0.989 | [53] 0.958 | S. cerevisiae deletion strains, locus YMR263W, strain SAP30, stronger effect = lower value 1.01 | [54] 0.959 | [55] 1.02 | [56] 1.02 | [57] 1.02 | [58] 0.989 | [59] 0.995 | [60] 0.988 | [61] 0.988 | [62] 0.954 | [63] 0.999 | [64] 0.981 | S. cerevisiae deletion strains, locus YOL006C, strain TOP1, stronger effect = lower value 0.973 | [65] 1.87 | [66] 0.998 | [67] 0.997 | [68] 0.983 | [69] 0.981 | [70] 0.987 | [71] 0.94 | [72] 0.992 | S. cerevisiae deletion strains, locus YPL055C, strain LGE1, stronger effect = lower value 1.05 | S. cerevisiae deletion strains, locus YPL241C, strain CIN2, stronger effect = lower value 0.993 | [73] 0.994 | [74] 0.982 | [75] 0.991 | [76] 0.99 | [77] 0.988 | [78] 0.979

CC(=O)OCC1(C)CCC2(C)CCC3(C)C4=CCc5c(cc(OC(C)=O)c(OC(C)=O)c5C)C4(C)CCC3(C)C2C1 (centres undefined)
inactive: [1] 1.01 | [2] 0.994 | [3] 1.02 | [4] 1.01 | [5] 1.02 | [6] 1.04 | [7] 1.02 | [8] 1.01 | [9] 1.01 | [10] 0.974 | [11] 1.04 | [12] 1.01 | [13] 0.997 | [14] 0.984 | [15] 1.01 | [16] 0.999 | [17] 1.01 | [18] 1 | [19] 1 | [20] 0.998 | [21] 1.04 | [22] 1 | [23] 0.992 | [24] 1.02 | [25] 1 | [26] 1.02 | [27] 1.02 | [28] 1.01 | [29] 1.02 | [30] 1.02 | [31] 1 | [32] 1 | [33] 1.04 | [34] 1.01 | [35] 1.01 | [36] 1.02 | [37] 1.02 | [38] 1.01 | [39] 0.997 | [40] 1.03 | [41] 1.02 | [42] 1 | [43] 1.07 | [44] 1 | [45] 1.01 | [46] 1.01 | [47] 1.01 | [48] 1.07 | [49] 1.02 | [50] 1 | [51] 0.997 | [52] 1.01 | [53] 1.01 | [54] 1.07 | [55] 1.03 | [56] 1.01 | [57] 1.02 | [58] 1.03 | [59] 1 | [60] 0.999 | [61] 1 | [62] 1 | [63] 1.02 | [64] 1.01 | [65] 1.15 | [66] 0.993 | [67] 1.02 | [68] 1.01 | [69] 0.998 | [70] 0.994 | [71] 1.04 | [72] 1 | [73] 1 | [74] 1.01 | [75] 1.02 | [76] 1 | [77] 1.03 | [78] 0.992
